High-throughput results deposited in PubChem BioAssay by several laboratories.
An excerpt weighted towards active compounds, which were near 4.1% of everything screened.
CHT PAM: allosterically activates the human high affinity choline transporter; Q9GZV3; CHT-expressing cells, membrane potential dye, choline EC20; hits give high values; LV-AA mutant CHT in HEK293 cells; B-score at 10 µM; actives 0.49% (n = 310,000);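 active means initial fluorescence not abnormally high and integrated response B-score, plate-corrected, over 3 SD above library mean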
MEKK3 PB1 HTS: MEKK3-MEK5 PB1 interaction, increase or decrease. Q99759. AID 1529. bead-based flow cytometry, Alexa488-MEK5 binding to MEKK3; actives lie on both sides; 0 = blocked by unlabeled MEK5, 100 = vehicle. binding response (% of control), % at 10 µM. actives 1.4% (n = 290,000);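 active means binding response more than 3 SD above or below the average of its plate-row segment, actives on both sides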;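 further: Alexa488 bead fluorescence after subtracting the streptavidin-only scavenger bead signal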
Target sequence (Q99759 whole entry, looked up): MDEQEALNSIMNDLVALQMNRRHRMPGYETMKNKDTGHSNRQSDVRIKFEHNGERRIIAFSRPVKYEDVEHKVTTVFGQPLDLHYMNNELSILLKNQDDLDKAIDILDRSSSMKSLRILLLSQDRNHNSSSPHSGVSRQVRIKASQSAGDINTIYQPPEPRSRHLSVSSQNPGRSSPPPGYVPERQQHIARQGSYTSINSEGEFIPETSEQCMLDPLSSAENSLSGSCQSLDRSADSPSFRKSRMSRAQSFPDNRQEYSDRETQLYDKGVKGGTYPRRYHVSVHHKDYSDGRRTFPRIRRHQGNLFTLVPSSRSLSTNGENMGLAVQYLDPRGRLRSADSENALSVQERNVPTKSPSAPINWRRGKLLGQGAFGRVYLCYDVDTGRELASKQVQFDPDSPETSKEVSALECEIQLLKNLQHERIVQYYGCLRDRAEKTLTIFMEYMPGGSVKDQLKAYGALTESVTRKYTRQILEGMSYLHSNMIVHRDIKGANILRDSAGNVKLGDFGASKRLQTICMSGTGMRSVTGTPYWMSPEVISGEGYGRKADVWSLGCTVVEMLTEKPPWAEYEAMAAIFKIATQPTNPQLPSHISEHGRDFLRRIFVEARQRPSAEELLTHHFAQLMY
MEKK2wt PB1 HTS: raises or lowers MEK5 binding to wildtype human MEKK2 PB1 domain. AID 1531. actives 1.1% (n = 290,000). bead flow cytometry, Alexa488-MEK5 binding to MEKK2 WT; actives lie on both sides. binding response (% of control), % at 10 µM. Q9Y2U5; in the data active means binding response below about 67% or above about 130%
Mot1-301 SUMO: inhibitors of SUMOylation pathway: yeast Mot1-301 growth rescue | growth rescue, % at 18.8 µM | AID 2716 | actives 1% (n = 320,000) | S. cerevisiae Mot1-301 growth rescue, ATP luminescence, 38.5C; percent above DMSO median, 100 means doubled;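 active means every valid replicate shows activation above 250% relative to neutral control wells; inactive means the rest, any valid replicate at or below 250%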
MEKK2mut PB1 HTS: signal of MEK5 binding to mutant human MEKK2 PB1 domain; actives 0.35% (n = 290,000); percent response, % at 10 µM; AID 1530; bead flow cytometry, Alexa488-MEK5 binding to MEKK2 mutant; in the data active means percent response above about 24%, passing the limit was not always enough
CHT inh: human CHT choline transport inhibition. Q9GZV3. B-score at 10 µM. actives 0.86% (n = 310,000). CHT-expressing cells, membrane potential dye, choline response; hits give low values;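 active means B-score over 3 SD under the library average, and starting fluorescence ratio not unusually high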;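 further: choline stimulus applied at its EC90 after an EC20 pre-addition; B-score computed on integrated fluorescence ratio after choline addition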
MEKK2wt confirm: raises or lowers MEK5 binding to wildtype human MEKK2, retest. actives 2.4% (n = 5,900). shares compounds with MEKK3 PB1 HTS. binding response (% of control), % at 10 µM. bead flow cytometry, Alexa488-MEK5 binding to MEKK2 WT; actives lie on both sides. AID 1892; in the data active means binding response below about 16% or above about 210%; inactive means in between
MEKK2mut-MEK5: signal of MEK5 binding to mutant human MEKK2, retest. actives 2% (n = 5,900). shares compounds with MEKK3 PB1 HTS. bead flow cytometry, Alexa488-MEK5 binding to MEKK2 mutant. percent response, % at 10 µM; in the data active means percent response mostly above about 71%, no sharp cut-off; inactive means mostly below about 38%;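 further: higher means compound restores mutant binding toward wildtype level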
MEKK3 confirm: MEKK3-MEK5 PB1 inhibition, single concentration confirmation; bead flow cytometry, Alexa488-MEK5 binding to MEKK3; hits give low values; shares compounds with MEKK3 PB1 HTS; binding response (% of control), % at 10 µM; actives 1.8% (n = 5,900);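 active means binding response below 72% of control, or above a set upper limit, though filed actives all read lower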
Large screens that a line does not name were inactive (follow-up assays come after a bar, where shown); [ ] = dose if it differs, or a comment.

O=C1CC(NCc2ccc(F)cc2)C(=O)N1c1ccccc1 (stereo not drawn)	none
CC12CC3CC(C)(C1)CC(Nc1nc(N4CCOCC4)nc4ccccc14)(C3)C2	MEKK2wt PB1 HTS 151 | MEKK2wt confirm inactive | MEKK2mut-MEK5 inactive | MEKK3 confirm inactive
COc1ccc(NC(=O)Cc2c(SC)c3ccccc3n2Cc2ccccc2)cc1	MEKK3 PB1 HTS 160 | MEKK2wt confirm inactive | MEKK2mut-MEK5 inactive | MEKK3 confirm inactive
CN1C[C@@H]2[C@@H]3C(=O)N(Cc4ccccc4)C(=O)[C@@H]3[C@](C)(C1=O)N2C(=O)c1ccc(Cl)cc1	none (no result: CHT PAM, MEKK3 PB1 HTS, MEKK2wt PB1 HTS, MEKK2mut PB1 HTS, CHT inh)
COc1ccc(C(CCN2CCCC(C)C2)c2c(OC)cc(OC)c3c(C)cc(=O)oc23)cc1 (stereo not drawn)	MEKK2wt PB1 HTS 138 | MEKK2wt confirm inactive | MEKK2mut-MEK5 inactive | MEKK3 confirm inactive
COc1ccc2c(c1)-c1c(ssc1=S)C(C)(C)N2S(=O)(=O)c1ccc(C)cc1	MEKK3 PB1 HTS 129 | MEKK2wt confirm inactive | MEKK2mut-MEK5 inactive | MEKK3 confirm inactive
OC[C@H]1O[C@@H](n2cnc3c(NC4CCCC4)ncnc32)[C@H](O)[C@@H]1O	none
Cc1cccc(OCC(=O)NCCCNC(=O)c2ccncc2)c1	none
CC1Oc2ccccc2N(CC(=O)NC2CCCCC2)C1=O (stereo not drawn)	none
Cc1ccc2c(c1)N(C(C)C(=O)NCc1ccc3c(c1)OCO3)C(=O)CO2 (stereo not drawn)	MEKK3 PB1 HTS 30.0[inhibitor], MEKK2wt PB1 HTS 29.0[inhibitor] | MEKK2wt confirm inactive | MEKK2mut-MEK5 inactive | MEKK3 confirm inactive
Nc1[nH]nc2nc3ccccc3cc12	none
COc1ccccc1-c1nnc(SCC(=O)O)n1-c1ccccc1	MEKK3 PB1 HTS 135 | MEKK2wt confirm inactive | MEKK2mut-MEK5 inactive | MEKK3 confirm inactive
COC(=O)c1ccc(CNC(=O)C2CCC(=O)N(CCN3CCOCC3)C2)cc1 (stereo not drawn)	none
Cn1cc(Cl)c(C(=O)NC(=S)Nc2sc3c(c2C#N)CCCCC3)n1	none
Cc1cc(=O)n2[nH]c(-c3ccco3)nc2n1	none
Cc1ccccc1-n1nnnc1SCC(N)=O	none
Cc1cc2oc(=O)cc(CSc3nnc(-c4cccs4)o3)c2cc1C(C)C	MEKK3 PB1 HTS 134 | MEKK2wt confirm inactive | MEKK2mut-MEK5 inactive | MEKK3 confirm inactive
O=C(Nc1ccccc1)c1ccc(NCCc2ccccc2)c([N+](=O)[O-])c1	none
CCn1c(SCC(=O)c2ccccc2)nc2sc3c(c2c1=O)CCN(C)C3	MEKK3 PB1 HTS 130 | MEKK2wt confirm inactive | MEKK2mut-MEK5 inactive | MEKK3 confirm inactive
COc1ccccc1C(=O)Nc1cc(-c2ccc(C)cc2)no1	none
COc1ccc(OC2C(=O)N(CCc3ccc(OC)c(OC)c3)C2c2ccc3c(c2)OCO3)cc1 (stereo not drawn)	none
COc1cccc(NC(=O)CN(C)C(=O)c2ccc(-c3ccc(Cl)cc3)o2)c1	none (no result: MEKK3 PB1 HTS, MEKK2wt PB1 HTS, MEKK2mut PB1 HTS)
Cc1ccc(-c2nc(N)sc2CC(=O)OCC(=O)N2C(C)CCCC2C)cc1 (stereo not drawn)	MEKK3 PB1 HTS 140 | MEKK2wt confirm inactive | MEKK2mut-MEK5 inactive | MEKK3 confirm inactive
C=CCn1c(=O)c(C(=O)NC(C)c2ccccc2)c(O)c2ccccc21 (stereo not drawn)	none
CCN(CC)CCNC(=O)c1[nH]c2ccc(OCc3ccccc3)cc2c1C	MEKK2wt PB1 HTS 184
